Assay results: PubChem BioAssay AID1918 (Vanderbilt High Throughput Screening Facility, 2009)
Screen size: about 130,000 compounds; about 2,500 (1.9%) were called active. Many of the other results were omitted from the sample, so actives are more common in it than they were. Values without a mark were called inactive.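 How the source made its calls: active means signal ratio slope over the read window, or its plate-corrected B-score, at least 3 SD from the plate mean, either direction; inactive means the rest.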

The molecules below were run against ATP-sensitive inward rectifier potassium channel 1 (Homo sapiens) (UniProt P48048) (assay: Kir1.1 channel activity modulation, library screen – cell-based, thallium flux, MLSMR library, primary screen (AID 1918;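 further: B-score of the F/F0 ratio slope over 7 to 12 s after thallium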)). Settings: Tet-inducible ROMK, thallium flux fluorescence; at 10 µM; actives lie on both sides.
ATP-sensitive inward rectifier potassium channel 1 (Homo sapiens), sequence (P48048 whole entry, looked up): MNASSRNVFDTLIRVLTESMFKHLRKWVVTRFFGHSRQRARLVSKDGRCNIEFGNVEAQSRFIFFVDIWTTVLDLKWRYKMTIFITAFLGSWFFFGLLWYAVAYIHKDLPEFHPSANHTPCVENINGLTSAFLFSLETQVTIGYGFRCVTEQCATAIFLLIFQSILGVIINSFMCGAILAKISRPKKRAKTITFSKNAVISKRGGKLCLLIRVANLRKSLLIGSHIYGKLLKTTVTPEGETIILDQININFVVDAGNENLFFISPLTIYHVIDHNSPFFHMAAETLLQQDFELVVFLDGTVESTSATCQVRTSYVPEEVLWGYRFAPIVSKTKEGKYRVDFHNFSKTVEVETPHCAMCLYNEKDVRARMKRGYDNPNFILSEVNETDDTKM

Structure (SMILES) | B-score
CCCOC(=O)C1C2c3ccccc3C(c3ccccc32)C1C(=O)O (stereo not given) | 0.827
Cc1cc(/C=C2/C(=O)NC(=O)N(Cc3ccco3)C2=O)c(C)n1-c1ccc(C(=O)O)cc1 | 0.104
O=C(Nc1cccc2ccccc12)N1CCC2(CC1)OCCO2 | -0.682
CN(C)/C=C(\C=[N+](C)C)c1[nH]ncc1[N+](=O)[O-] | 0.157
CC(C)CN1CCN(Cc2ccccc2C(F)(F)F)CC1CCO (stereo not given) | -0.0138
COC(=O)N1C(c2ccccc2)C1c1ccccc1 (stereo not given) | 0.0342
COc1ccc(NC(=O)N2CCC3(CC2)OCCO3)c(OC)c1 | -0.624
CSc1nc2ccc(C)cc2c(=O)n1-c1cccnc1 | -0.218
CC1=C(C(=O)Nc2ccccc2)S(=O)(=O)CCO1 | 0.94
OC1/C(=C/c2ccc(C(F)(F)F)cc2)N2CCC1CC2 (stereo not given) | -1.88
CC(C)Oc1cccc(C(=O)C2CCCN(C3CCOCC3)C2)c1 (stereo not given) | 0.0502
CCOCCc1c(O)[nH]c(=S)[nH]c1=O | -0.807
Cc1ccccc1N1C(=O)NC(=O)/C(=C\c2cc(C)n(C)c2C)C1=O | 0.936
Cc1nc2ccccn2c1P(=S)(N1CCCCC1)N1CCCCC1 | -3.59 (active)
CC1=C2C(=O)C3C(CC=C4CC(OC5OC(O)C(O)C(O)C5CO)CCC43C)C2CCC12OC1CC(C)CNC1C2C (stereo not given) | -0.573
N=c1ccccn1Cc1ccccc1 | 2.77 (active)
O=c1[nH]c(=O)n(CCc2ccccc2)c(O)c1/C=N/N1CCOCC1 | 0.152
CCCCCCCCCCCCn1ccc(=N)cc1 | -10.9 (active)
CNC(=O)O/N=C(\N)Cc1csc2ccccc12 | 0.164
O=C1N=c2ccccc2=C/C1=C\c1c(O)[nH]c(=S)[nH]c1=O | 0.454
O=C(COC(=O)Cc1ccccc1)Nc1ccc(F)cc1 | -0.767
CC(C)c1ccc(-n2c(O)c(/C=N/N3CCOCC3)c(=O)[nH]c2=S)cc1 | 0.913
O=C(Cn1c(=O)n(CC2CS2)c2ccccc21)N1CCCCC1 (stereo not given) | 1.36
Cc1ccc(-c2cc(C(=O)N3CCC4(CC3)OCCO4)no2)cc1 | 1.11
Clc1ccc2nc3c(c(-c4ccccc4)c2c1)CNCC3 | -3.67 (active)
O=c1[nH]c(=O)n(-c2ccccc2)c(O)c1C=NC12CN3CN(CN(C3)C1)C2 | 0.583
Cc1cc(C=C2C(=O)NC(=O)NC2=O)c(C)n1-c1ccncc1 | -3.19 (active)
COc1ccccc1N=Nc1c(O)[nH]c(=S)[nH]c1=O | -2.66 (active)
CC(Cc1cccs1)NCc1ccc(Cl)cc1 (stereo not given) | 0.0543
CCN1CCN(c2ccc([N+](=O)[O-])cc2C#N)CC1 | -0.443
